Bioassay records: PubChem, National Center for Advancing Translational Sciences (NCATS)
RORg inh – blocks mouse ROR gamma transcriptional activity | Drosophila S2 Gal4-RORgamma UAS-luciferase reporter, 20 h | Potency, µM (top dose mostly 53.6 µM), for inactives: at the highest dose activity change, negative = inhibition, usual class: inhibitors | hit rate 5.4% among 310,000; further: potency means the concentration at half of the fitted maximal effect; nearly all actives have a fitted effect of over 60% in size
Target sequence (P51450 whole entry, looked up, the tested form may be a part): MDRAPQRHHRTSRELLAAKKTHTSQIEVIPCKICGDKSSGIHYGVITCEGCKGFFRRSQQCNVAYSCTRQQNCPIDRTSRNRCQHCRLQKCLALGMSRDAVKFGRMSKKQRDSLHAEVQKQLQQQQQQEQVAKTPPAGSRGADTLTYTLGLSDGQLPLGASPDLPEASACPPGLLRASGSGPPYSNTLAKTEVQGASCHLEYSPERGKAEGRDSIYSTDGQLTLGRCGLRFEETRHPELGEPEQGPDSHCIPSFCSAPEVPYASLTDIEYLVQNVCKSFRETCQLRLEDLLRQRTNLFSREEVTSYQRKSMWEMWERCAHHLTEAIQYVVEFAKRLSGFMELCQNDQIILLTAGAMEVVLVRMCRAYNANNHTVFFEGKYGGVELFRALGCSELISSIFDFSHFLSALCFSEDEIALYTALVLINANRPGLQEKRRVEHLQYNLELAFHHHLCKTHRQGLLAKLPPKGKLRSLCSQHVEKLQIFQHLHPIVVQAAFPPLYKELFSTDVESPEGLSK
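Schneider cells (Drosophila), stable Gal4 DBD–ROR gamma + UAS-luc; 1 hr cmpd preincubation; Cu2+ induction 700 uM final; 20 hr ambient; luminescence.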
PKM2 act – PKM2 (human) enzyme activation; Potency, µM (titrated, usually from 57.5 µM), for inactives: at the top dose activation, most hits filed as activators; AID 1631; purified PKM2, Kinase-Glo ATP luminescence, activation; response scale: 0% is enzyme alone, no compound; P14618; hit rate 0.34% among 260,000; further: potency means the concentration at half of the fitted maximal effect; nearly all actives have a fitted effect of over 55% in size
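Purified hPK-M2 (>95%) run at intermediate activity with 0.1 mM ADP and 0.5 mM PEP in 50 mM imidazole pH 7.2, KCl, MgCl2; 1 h room temperature. ATP formed read by Kinase-Glo luminescence; normalized to uninhibited and no-enzyme controls.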
Gal4-VP16 FLuc – counter-screen for ROR gamma inhibitors: Gal4-VP16 reporter; Drosophila S2 Gal4-VP16 UAS-luciferase, luminescence, 20 h; Potency, µM (titrated, usually from 53.6 µM), for the others: at the top dose activity, negative = inhibition, most hits filed as inhibitors; hit rate 3.5% among 310,000;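 further: Gal4-VP16 expression switched on by copper sulfate through the metallothionein promoter; potency means the concentration at half of the fitted maximal effect; nearly all actives have a fitted effect of over 50% in size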
CtBP-E1A blk – CtBP/E1A binding inhibition. AlphaScreen GST-E1A/His-CtBP binding, 1536-well; hits give low values. activity change, % (concentration not given with the values). hit rate 0.49% among 340,000; in the data active means activity change below about -65%; inconclusive means mostly about -30% to -63%
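Steps: dispense buffer (Tris pH 8.0, NaCl 300 mM, TCEP 1 mM, BSA, Tween 20); add 5X protein mix (GST-E1A, His-CtBP, 125 nM each); pin 23 nL compound; 2 h at 37 °C, dark; add 5X beads (50 ug/mL); 1 h; read.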
Six1-Eya2 blk – Six1/Eya2 interaction inhibition. AlphaScreen GST-Six1/His-Eya2 binding, biochemical; hits give low values. AID 651725. activity change, % (no concentration beside the values). hit rate 0.56% among 360,000; in the data active means activity change below about -65%; inconclusive means mostly about -30% to -63%
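AlphaScreen luminescence read after one hour at 37 °C in darkness. Pin-transferred compounds met GST-Six1 and His-Eya2 protein (5X stock 250 nM/500 nM) plus glutathione donor and Ni-chelate acceptor beads (5X, 50 ug/mL).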
Starred values were filed as active, the others as inactive; u = inconclusive; x = no result shown; [ ] = dose if it differs, or a comment. Most compounds without a hit are left out; they make up all but 5.6% or so of the library. Unless noted, the call rests on the fitted dose curve; in most records, active means well fitted curve in the direction sought with a large enough effect; inconclusive means small, poorly fitted or top-dose-only effect, or another doubt; inactive means no such curve, though single readings can be large; an effect the other way counts as inactive or inconclusive. On the % scale 0 is the no-effect control and ±100 the full control effect.

SMILES | RORg inh | PKM2 act | Gal4-VP16 FLuc | CtBP-E1A blk | Six1-Eya2 blk
CCC(=O)OC1(C)C(=O)C=C2C=C(CCCNC(=O)OC(C)(C)C)OC=C2C1=O (stereo not drawn) | -16% | x | 7% | x | x
COc1ccc(CCNC(=S)Nc2cc(C)cc(C)c2)cc1 | 7.1µM* | 3% | 13µM* | -1 | -15
COc1ccc(C(=O)COC(=O)CN2CC(=O)Oc3ccccc32)cc1Br | 29% | 6% | 17% | -93* | -93*
CCCN(C(=O)COc1ccc(C(C)=O)cc1OC)C1CCS(=O)(=O)C1 (stereo not drawn) | x | x | x | 1 | -2
Cc1sc2nc(CN3CCC(C)CC3)nc(Cl)c2c1C | 18µM* | 5% | 4% | x | x
CCOC(=O)c1cnc(SCC(=O)OC)nc1N | 22% | 2% | -6% | 0 | 20
Cc1ccccc1OCC(=O)NNC(=O)CSc1nc(N)cc(N)n1 | 16% | 3% | 6% | x | -6
COc1ccc(NC(=O)COC(=O)CNS(=O)(=O)/C=C/c2ccccc2)cc1OC | x | x | x | x | 6
Cc1cc(C)c2c(CC(=O)NC3CCS(=O)(=O)C3)coc2c1 (stereo not drawn) | 11% | x | -6% | x | -1
Cc1cc([N+](=O)[O-])nn1CC(=O)N/N=C/c1ccccc1O | 2.2µM* | 2% | 7.1µM* | u | -92*
CC(=O)[C@]1(O)Cc2c(O)c3c(c(O)c2[C@@H](O[C@H]2C[C@H](N)[C@H](O)[C@H](C)O2)C1)C(=O)c1c(O)cccc1C3=O | 3.5µM* | x | 7.1µM* | x | x
COc1cc(NC(=O)c2cccs2)c(OC)cc1NC(=O)CCC(=O)Nc1ccc2ncccc2c1 | u | 0% | u | x | -69*
CCNC(=S)NNC(=O)c1csc(C)c1 | 13µM* | -22% | u | -11 | -2
O=C(COc1ccc(Cl)cc1Cl)Nc1cccnc1 | 13% | -4% | -1%[10 µM] | -11 | 11
NC(=S)NN=C(c1ccccc1)c1ccccc1 | 7.1µM* | x | u | -4 | -22
CCOc1ccc(N=C(NN)c2ccc3ccccc3n2)cc1 | 10µM* | -9% | u | -23 | 13
COc1cccc(/C=N/Nc2ncnc(N)c2[N+](=O)[O-])c1OC | u | -7% | u | -2 | -2
CNC(=S)N(CCc1c(C)[nH]c2ccc(Cl)cc12)Cc1cccs1 | u | 3% | -3% | x | x
Oc1c(Cl)cc(Cl)c2cccnc12 | 0.079µM* | 16% | u | -90* | -90*
CC(C)(C)NC(=S)NC(=O)C12CCC3CC(CC(C3)C1)C2 | 0.71µM* | -4% | 0% | -1 | 3
CSc1ncccc1C(=O)Nc1nc2ccc(Oc3ccccc3)cc2s1 | 10µM* | -6% | u | x | -6
O=C(Nc1ccc(Cl)c(Cl)c1)c1ccc(Cl)c(Cl)c1 | u | u | 2% | x | 7
CC(=O)NC(C)c1nc2ccccc2n1CC(=O)NC(C)CCc1ccccc1 (stereo not drawn) | 13µM* | 8% | -2% | 2 | -3
CCOC(=O)N1CCN(C(=S)NC(=O)c2nn(C)cc2Br)CC1 | 18µM* | -31% | u | 5 | 4
CCOC(=O)C1=C(Cc2ccc(F)cc2)C(=O)c2ccccc2C1=O | 14µM* | 24% | -26% | -11 | -12
SMILES | RORg inh | PKM2 act | Gal4-VP16 FLuc | CtBP-E1A blk | Six1-Eya2 blk
O=c1c(-c2ccc(Cl)cc2)nc2cnc(N3CCNCC3)nc2n1Cc1cccs1 | -11% | x | u | x | x
Cc1cccc(-n2ncc3c2CCCC3NC(=O)C2(C(N)=O)CC2)c1C (stereo not drawn) | u | 0% | 7.9µM* | -4 | 1
S=C(NCC1CCCO1)Nc1cccc(Cl)c1 (stereo not drawn) | 16µM* | -1% | 20µM* | 10 | 3
C=C(C)C1CC=C(C)/C(=N\NC(=S)Nc2ccc(C)cc2)C1 (stereo not drawn) | 1.1µM* | -6% | 4.5µM* | -20 | u
COc1ccc(-c2cc3nc4n(c(=O)c3s2)CCC4)cc1 | u | -47% | 1.6µM* | -2 | -2
CC(NC(=O)Nc1nnc(C(F)(F)F)s1)(C(F)(F)F)C(F)(F)F | 5µM* | 0% | 5.6µM* | 6 | 7
Cc1ccc(-n2cc[nH]c2=S)c(C)c1 | 10µM* | -6% | u | 6 | 1
COc1cc(/C=N/Nc2ccc(C(F)(F)F)cn2)ccc1O | -16% | 1% | 5% | x | -6
CCn1c(-c2csc3c2CCCC3)n[nH]c1=S | 4µM* | -4% | 4.5µM* | -14 | -3
C=CCn1c(-c2ccccc2)nc(=S)c2c1CCCC2 | -26% | 0% | -5% | -16 | -2
CCCNC(=O)c1ccc2c(=O)c(O)c(-c3ccsc3)[nH]c2c1 | -1% | 1% | -4% | -76* | u
Cc1ccccc1NC(=S)NCCc1ccccc1 | 29% | 3% | -6% | 1 | -1
CCN(CC)S(=O)(=O)c1cccc(-c2n[nH]c(=S)n2/N=C/c2ccc(OC(F)F)cc2)c1 | -37% | -4% | 13µM* | -14 | -17
CCOC(=O)[C@H]1[C@H]2COc3ccc(Br)cc3[C@@H]2N2C(=O)CN(Cc3ccc(F)cc3)C(=O)[C@@]12C | x | x | x | -10 | -12
Cc1cccc(OC(=O)Nc2ccc(C(=O)O)c(O)c2)c1 | x | x | x | -1 | 11
Cn1nnc(NC(=O)c2cccs2)n1 | 31% | x | 5% | 3 | 2
COc1ccc(-n2cnc3cc(NCc4cccs4)ccc32)cc1 | 14µM* | 4% | 7% | u | -25
Cc1[nH]n(-c2ccccc2)c(=O)c1N=Nc1ccc(C(N)=O)cc1 | 37% | -1% | -7% | 9 | 1
COc1ccc(C(=O)NC(=S)NNC(=O)COc2ccccc2)cc1 | 7.1µM* | 1% | u | -6 | -2
S=c1[nH]nc(C2CCCCC2)n1/N=C/c1ccc(Br)s1 | 1.1µM* | -4% | 4µM* | -1 | -10
O=C(c1ccc2c(=O)n(Cc3ccc4c(c3)OCO4)c(=S)[nH]c2c1)N1CCCCC1 | u | 0% | -6% | 8 | 3
CCN1CCc2c(sc(NC(=O)c3cc4ccccc4cc3OC)c2C(N)=O)C1 | 4.5µM* | -6% | 5.6µM* | -2 | 3
O=C(N/N=C/c1cc(Br)ccc1O)c1ccccc1Cl | 0.56µM* | -6% | 2.5µM* | -79* | -88*
CC(NC(=S)NC(=O)c1ccccc1Br)c1ccccc1 (stereo not drawn) | 6.3µM* | 0% | 7.1µM* | 3 | 3
Cc1ccc(NC(=S)C2=C(O)c3ccccc3N(C)S2(=O)=O)cc1 | u | -6% | 18µM* | -1 | -2
Cc1ccc(/C=N\NC(=O)COc2ccc(C)cc2[N+](=O)[O-])cc1 | -11% | 1% | 6% | 2 | -1
O=C(O)c1cc(-c2ccc(Cl)cc2)n[nH]1 | 5%[0.365 µM] | -8% | x | 4 | -2
CNC(=O)c1[nH]cnc1C(=O)Nc1cccc(Cl)c1 | x | x | x | -3 | 2
